# Experimental data taken from the antibiotic and cytotoxicity screens of Wong et al. (2023).
# Screen size: about 39,000 compounds; about 3,300 (8.5%) were called active. This is one part of a sample in which actives are shown more often than they occur.
# System: HepG2
# Assay: cytotoxicity call (relative viability < 0.9)
# Conditions: 10 µM
row,Compound,cytotoxicity call
1,C[C@@H]1CN([C@@H](C)CO)C(=O)c2cc(NC(=O)c3ccncc3)ccc2O[C@@H]1CN(C)Cc1ccncc1,inactive
2,C[C@H]1CN([C@@H](C)CO)C(=O)c2cc(NC(=O)Cn3cnnn3)ccc2O[C@@H]1CN(C)Cc1ccc2c(c1)OCO2,inactive
3,C[C@@H]1CN([C@H](C)CO)C(=O)c2cc(NS(C)(=O)=O)ccc2O[C@@H](C)CCCCO[C@H]1CN(C)Cc1ccc(Cl)c(Cl)c1,active
4,C[C@@H]1CC[C@]2(C(=O)O[C@@H]3O[C@H](CO)[C@@H](O)[C@H](O)[C@H]3O)CC[C@]3(C)C(=CC[C@H]4[C@@]5(C)C[C@@H](O)[C@H](O)[C@@](C)(CO)[C@@H]5CC[C@]43C)[C@@H]2[C@]1(C)O,inactive
5,C[C@@H]1CN([C@H](C)CO)C(=O)c2cc(NC(=O)Cc3ccccc3)ccc2O[C@@H](C)CCCCO[C@H]1CN(C)C(=O)Nc1ccc(F)cc1,inactive
6,COc1ccc(S(=O)(=O)N(C)C[C@H]2Oc3c(NC(=O)C4CCOCC4)cccc3C(=O)N([C@@H](C)CO)C[C@@H]2C)cc1,inactive
7,C[C@@H]1CN([C@H](C)CO)C(=O)c2cccc(NC(=O)c3nc4ccccc4s3)c2O[C@@H]1CN(C)C(=O)Nc1cccc2ccccc12,inactive
8,COc1ccc(NC(=O)N(C)C[C@@H]2OCCCC[C@@H](C)Oc3ccc(NS(=O)(=O)c4c(C)noc4C)cc3C(=O)N([C@@H](C)CO)C[C@H]2C)cc1,inactive
9,CNC[C@@H]1Oc2ccc(NS(=O)(=O)c3cn(C)cn3)cc2CC(=O)N([C@H](C)CO)C[C@@H]1C,inactive
10,C[C@H](CO)N1C[C@H](C)[C@@H](CN(C)S(=O)(=O)c2ccc(Cl)cc2)OCc2ccccc2-c2c(n(C)c3ccccc23)C1=O,inactive
11,COc1ccc(S(=O)(=O)N2C[C@@H](O)COC[C@H]3O[C@H](CC(=O)NCCCN(C)C)CC[C@@H]32)cc1,inactive
12,C[C@@H](N)C(=O)OC(C)(C)Cc1ccc(Cl)cc1,inactive
13,C[C@H](CO)N1C[C@H](C)[C@H](CN(C)Cc2ccccc2C(F)(F)F)OCc2ccccc2-c2c(n(C)c3ccccc23)C1=O,inactive
14,Cc1noc(C)c1NC(=O)N(C)C[C@@H]1Oc2ccc(NC(=O)CCN3CCOCC3)cc2C(=O)N([C@@H](C)CO)C[C@H]1C,inactive
15,CN(C)c1ccc(O)c2c1C[C@@H]1C[C@@H]3[C@@H](N(C)C)C(=O)C(C(N)=O)=C(O)[C@]3(O)C(=O)[C@H]1C2=O,inactive
16,C[C@H]1CCCCO[C@@H](CN(C)C(=O)NC2CCCCC2)[C@@H](C)CN([C@@H](C)CO)C(=O)c2cc(NC(=O)Nc3ccccc3)ccc2O1,inactive
17,O=C(C[C@@H]1CC[C@@H]2[C@H](COC[C@H](O)CN2CC2CCOCC2)O1)N1CCOCC1,inactive
18,C[C@@H]1CN([C@H](C)CO)C(=O)c2cc(NS(=O)(=O)c3ccc(F)cc3)ccc2O[C@@H](C)CCCCO[C@@H]1CN(C)S(=O)(=O)c1ccc(Cl)cc1,inactive
19,Cc1noc(C)c1NC(=O)Nc1ccc2c(c1)CC(=O)N([C@H](C)CO)C[C@@H](C)[C@@H](CN(C)Cc1ccc(C(F)(F)F)cc1)O2,inactive
20,Cc1ncsc1-c1ccc(CNC(=O)[C@@H]2C[C@@H](O)CN2C(=O)[C@H](C(C)C)N2Cc3ccccc3C2=O)cc1,inactive
21,C[C@@H]1CN([C@H](C)CO)C(=O)c2cc(N(C)C)ccc2O[C@@H](C)CCCCO[C@@H]1CN(C)C(=O)Nc1ccc(C(F)(F)F)cc1,inactive
22,COc1ccc(S(=O)(=O)Nc2ccc3c(c2)C(=O)N([C@@H](C)CO)C[C@@H](C)[C@H](CN(C)S(=O)(=O)c2ccccc2)O3)cc1,inactive
23,COC(=O)C=Cc1cc(OC)c(OC)c(OC)c1,inactive

row,Compound,cytotoxicity call
1,C[C@@H]1CN([C@H](C)CO)C(=O)c2cccc(NS(=O)(=O)c3cccs3)c2O[C@H]1CN(C)C(=O)Nc1cccc2ccccc12,inactive
2,COc1ccc(S(=O)(=O)N(C)C[C@@H]2Oc3c(NC(=O)c4cnccn4)cccc3C(=O)N([C@@H](C)CO)C[C@H]2C)cc1,inactive
3,CCCSc1nc(N[C@@H]2C[C@H]2c2ccc(F)c(F)c2)c2nnn([C@@H]3C[C@H](OCCO)[C@@H](O)[C@H]3O)c2n1,inactive
4,C=CCC[C@H](Cc1ccc(F)cc1)C(=O)OC[C@@H](NC(=O)[C@H](CC=C)CC(=O)N(CCO)Cc1ccccc1)C(C)(C)C,inactive
5,C[C@@H]1CCCCO[C@@H](CN(C)C(=O)Nc2ccccc2)[C@@H](C)CN([C@@H](C)CO)C(=O)c2cc(NC(=O)CCC(F)(F)F)ccc2O1,inactive
6,Cc1ccc(C(=O)N(CCCN)[C@@H](c2oc3cc(Cl)ccc3c(=O)c2Cc2ccccc2)C(C)C)cc1,active
7,COc1ccc(S(=O)(=O)N(C)C[C@H]2OCCCC[C@@H](C)Oc3ccc(NS(=O)(=O)c4ccc(Cl)cc4)cc3C(=O)N([C@@H](C)CO)C[C@H]2C)cc1,active
8,C[C@@H]1CN([C@@H](C)CO)C(=O)c2cccc(NS(C)(=O)=O)c2O[C@@H]1CN(C)S(=O)(=O)c1ccc(Cl)cc1,inactive
9,COc1ccc(NC(=O)Nc2ccc3c(c2)C(=O)N([C@@H](C)CO)C[C@H](C)[C@H](CN(C)C(=O)NC2CCCCC2)OCCCC[C@H](C)O3)cc1,inactive
10,C[C@@H]1CCCCO[C@H](CN(C)CC2CCCCC2)[C@H](C)CN([C@@H](C)CO)C(=O)c2cc(NC(=O)Nc3ccccc3)ccc2O1,active
11,Cc1noc(C)c1S(=O)(=O)Nc1cccc2c1O[C@@H](CN(C)S(=O)(=O)c1cn(C)cn1)[C@@H](C)CN([C@H](C)CO)C2=O,inactive
12,CN(C)CC(=O)N1CC(=O)N2[C@@H](CO)[C@H](c3ccc(C#Cc4cccnc4)cc3)[C@@H]2C1,inactive
13,C[C@H]1CN([C@@H](C)CO)C(=O)c2c(c3ccccc3n2C)-c2ccccc2CO[C@@H]1CN(C)Cc1ccc(Cl)c(Cl)c1,inactive
14,C[C@H]1CN([C@@H](C)CO)C(=O)Cc2cc(NC(=O)c3ccncc3)ccc2O[C@@H]1CN(C)Cc1ccncc1,inactive
15,COc1ccc(NC(=O)N(C)C[C@H]2OCCCC[C@@H](C)Oc3ccc(NC(=O)C4CCCCC4)cc3C(=O)N([C@H](C)CO)C[C@@H]2C)cc1,inactive
16,CC(C)NC(=O)Nc1ccc2c(c1)C(=O)N(C)[C@@H]1CC[C@@H](CC(=O)NCc3ccc(F)cc3)O[C@@H]1CO2,inactive
17,Cc1ccc(S(=O)(=O)Nc2ccc3c(c2)C(=O)N([C@@H](C)CO)C[C@@H](C)[C@@H](CN(C)C(=O)Nc2ccc(F)cc2)OCCCC[C@@H](C)O3)cc1,inactive
18,C[C@H](CO)N1C[C@H](C)[C@H](CN(C)Cc2ccc(C(F)(F)F)cc2)OCCCC[C@H](C)Oc2ccc(NS(=O)(=O)c3cccs3)cc2C1=O,active
19,C=CC[C@@H](CC(=O)N[C@@H](CO)Cc1ccccc1)C(=O)N1CCC[C@@H]1COC(=O)[C@@H](CC=C)NC(=O)OCC1c2ccccc2-c2ccccc21,inactive
20,C[C@H]1OC(=O)CC[C@@H](O)/C=C/[C@@H](O)[C@@H]1O,inactive
21,C[C@@H]1CN([C@@H](C)CO)C(=O)c2cc(NC(=O)Nc3ccc(F)cc3)ccc2O[C@@H]1CN(C)Cc1ccc(-c2ccccc2)cc1,active
22,C[C@@H]1CN([C@H](C)CO)C(=O)Cc2cc(NS(C)(=O)=O)ccc2O[C@@H]1CN(C)C(=O)Nc1ccc2c(c1)OCO2,inactive
23,Cc1noc(C)c1S(=O)(=O)N(C)C[C@@H]1OCCCC[C@@H](C)Oc2ccc(NC(=O)Nc3ccccc3)cc2C(=O)N([C@H](C)CO)C[C@H]1C,inactive
